Reference: PubChem BioAssay (Tox21)
Records with an inconclusive call do not appear. Values without a mark were called inactive. Calls come from the whole dose curve; as a rule, active = well fitted activation curve with a large enough effect in the signal ratio in the repeat runs (not every such curve was filed as active); inconclusive = weak or mixed curves, or effect the other way; inactive = flat fitted curve, though single readings scatter; the % refers to the signal ratio.

Experiment: qHTS assay to identify small molecule agonists of the endoplasmic reticulum stress response signaling pathway (AID 1159516)
Conditions: ESRE-bla HeLa, ER stress beta-lactamase reporter, 5 h; series mostly up to 61 µM; activation: at the top concentration
Text: National Center for Advancing Translational Sciences [NCATS]
NIH Chemical Genomics Center [NCGC]
U.S. Environmental Protection Agency [EPA]
National Institutes of Environmental Health Sciences [NIEHS]
National Toxicology Program [NTP]
U.S. Food and Drug Administration [FDA]
Endoplasmic Reticulum (ER) plays an important role in cellular signaling, protein folding/maturation, stress response, lipid biosynthesis, calcium storage and release etc. Under stress conditions, proteins in ER misfold or unfold, and leading to the expression of ER stress responsive genes. ER stress has been associated with a variety of pathophysiological conditions such as cancer, inflammation, neurodegenerative diseases, diabetes, ischemic heart disease etc. To identify the compounds that induce ER stress response, an ER stress reporter cell line, CellSensor ESRE-bla HeLa (Life Technologies, Carlsbad, CA) containing a beta-lactamase reporter gene under control of the Endoplasmic reticulum Stress Response Element (ESRE) was used to screen Tox21 10K compound library.
Tox21 Assay Protocol Summary:
ESRE-bla HeLa cells were dispensed at 1,500 cells/6 uL of assay medium per well into black wall/clear-bottom 1536-well plates using a Multidrop Combi (ThermoFisher Scientific, Waltham, MA) dispenser. After the assay plates were incubated at 37 C and 5% CO2 for an overnight, 23 nL of compounds dissolved in DMSO, positive controls or DMSO only was transferred to the assay plate by a Pintool station (Kalypsys, San Diego, CA). The assay plates were incubated at 37 C and 5% CO2 for 5 hr. One uL of LiveBLAzer B/G FRET substrate (Life Technologies) was added using a Flying Reagent Dispenser (Aurora Discovery, San Diego, CA) and the plates were incubated at room temperature for 2 hr. Fluorescence intensity (405 nm excitation, 460 nm and 530 nm emissions) was measured using an Envision plate reader (PerkinElmer, Shelton, CT).
% is set by controls: 0 for no effect and ±100 for the full control effect.

| SMILES | activation |
| --- | --- |
| COS(=O)(=O)C(F)(F)F | -6.3% [at 78.8 µM] |
| CCCCCCOC(=O)NC(=N)c1ccc(NCc2nc3cc(C(=O)N(CCC(=O)OCC)c4ccccn4)ccc3n2C)cc1 | 1.85% |
| CC(=O)NO | -2.13% |
| CCCCCCCCCCCCCCOS(=O)(=O)O | -2.71% |
| CN(C)CCN(Cc1ccsc1)c1ccccn1 | 0.164% |
| Cc1[nH]c(C)c(Cl)c(=O)c1Cl | 0.09% [at 28.5 µM] |
| COc1cc2nc(N3CCN(C(=O)C4COc5ccccc5O4)CC3)nc(N)c2cc1OC (stereo not given) | 0.105% |
| CC(C)Nc1ccc(NC(C)C)c2c1C(=O)c1ccccc1C2=O | -1.29% |
| OCc1cc(C(O)CNCCCCCCOCCCCc2ccccc2)ccc1O (stereo not given) | -4.23% |
| CCOC(=O)C(O)c1ccccc1 (stereo not given) | 1.89% |
| NS(=O)(=O)c1ccc(N2CCCCS2(=O)=O)cc1 | 2.66% |
| O=C(O)c1ccc(S(=O)(=O)O)cc1C(=O)O | 0.274% [at 78.8 µM] |
| CCCCCCCC/C=C\CCCCCCCC(=O)OCC | -1.05% |
| CCOC(=O)c1cccnc1 | 2.53% |
| C=C(C)C(=O)OCCO | -0.14% [at 78.8 µM] |
| CC(C)=CCC/C(C)=C/CC/C(C)=C/CO | -4.95% |
| CC1CCC(=O)C1=O (stereo not given) | -0.0247% [at 78.8 µM] |
| COc1ccc(C(=O)N2CCN(CC(=O)N3CCOCC3)CC2)cc1 | -4.34% |
| CN(Cc1ccc(C(C)(C)C)cc1)Cc1cccc2ccccc12 | -0.0546% |
| COc1cc(C(=O)OCCCN2CCCN(CCCOC(=O)c3cc(OC)c(OC)c(OC)c3)CC2)cc(OC)c1OC | 0.613% |

| SMILES | activation |
| --- | --- |
| C=C1C(=C/C=C2\CCC[C@]3(C)[C@@H]([C@H](C)/C=C/[C@@H](O)C4CC4)CC[C@@H]23)C[C@@H](O)C[C@@H]1O | 2.25% |
| COC(C)(C)CCO | -0.579% |
| CNC(=O)CN(CCN(CCN(CC(=O)[O-])CC(=O)NC)CC(=O)[O-])CC(=O)[O-].O.[Gd+3] | 0.268% |
| O=CC1CC=CCC1 (stereo not given) | -0.419% |
| COc1ccc(S(=O)(=O)N2C(=O)[C@@](c3ccccc3OC)(N3C[C@H](O)C[C@H]3C(=O)N(C)C)c3cc(Cl)ccc32)c(OC)c1 | -9.87% |
| c1ccc(C(O[C@H]2CCCN(CCc3ccc4c(c3)OCO4)C2)c2ccccc2)cc1 | 1.5% |
| CC1=CC[C@H](C(C)C)C=C1 | 0.138% |
| CC(=O)c1ccc2c(c1)N(CCCN1CCC(CCO)CC1)c1ccccc1S2 | -3.09% |
| CC(COCCO)OCCO (stereo not given) | 3.54% |
| CN(C)CCN(Cc1ccc(Cl)cc1)c1ccccn1 | -0.5% |
| O=C1OC(=O)C2C3C=CC(C3)C12 (stereo not given) | -3.54% |
| Nc1ccccc1S(=O)(=O)c1ccccc1 | -3.95% |
| O[C@@H](COc1cccc2ncccc12)CN1CCN(C2c3ccccc3[C@@H]3[C@H](c4ccccc42)C3(F)F)CC1 (stereo not given in full) | -0.079% |
| Cc1ccc(N=Nc2c(O)c(C(=O)O)cc3ccccc23)c(S(=O)(=O)O)c1 | -2.81% |
| CCCCC1=NC2(CCCC2)C(=O)N1Cc1ccc(-c2ccccc2-c2nn[nH]n2)cc1 | -0.0819% |
| Nc1cc(C(=O)O)c(O)c(S(=O)(=O)O)c1 | -2.44% |
| CN(C)c1ccc(CCO)cc1 | -0.307% |
| CC(=O)c1cccc([N+](=O)[O-])c1 | 0.354% |
| CCCCC(=O)OCC(=O)[C@H]1[C@H](C)C[C@H]2[C@@H]3C[C@H](F)C4=CC(=O)C=C[C@]4(C)[C@@]3(F)[C@@H](O)C[C@@]21C | -0.211% |
| CCCCCCCCCCCCCCCCCCOS(=O)(=O)O | -5.14% |
